Compounds with a hit are over-represented: about 2.8% of the library has one in this group of screens.
PI5P4Ka inh: qHTS for Inhibitors of phosphatidylinositol 5-phosphate 4-kinase (PI5P4K). max response, %. 330,000 compounds, 1.2% hits. AID 652105, 2013. PI5P4Kalpha enzyme, ADP-Glo luminescence, 60 min; active compounds read low; active = max response of -50% or lower; inconclusive = between -30% and -50%; inactive = -30% or higher; note: value at the top dose of about 77 µM; % is set by controls: 0 for no effect and ±100 for the full control effect
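Compounds were pin-transferred onto PI5P4Kalpha and substrate in HEPES pH 7.4 buffer with EGTA, CHAPS and 5% DMSO. ATP (5 microM final) started the reaction, which ran 60 minutes at room temperature before ADP-Glo detection.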
Pol iota inh: qHTS for Inhibitors of Polymerase Iota | Pol iota fluorescent replication assay, 10 min | Potency, µM (highest dose often 115 µM), without a hit: top-dose activity, negative = inhibition, actives largely listed as inhibitors | 390,000 compounds, 1% hits | AID 588590, 2011; note: potency is the fitted concentration of half-maximal effect
Target sequence (Q9UNA4 whole entry, looked up): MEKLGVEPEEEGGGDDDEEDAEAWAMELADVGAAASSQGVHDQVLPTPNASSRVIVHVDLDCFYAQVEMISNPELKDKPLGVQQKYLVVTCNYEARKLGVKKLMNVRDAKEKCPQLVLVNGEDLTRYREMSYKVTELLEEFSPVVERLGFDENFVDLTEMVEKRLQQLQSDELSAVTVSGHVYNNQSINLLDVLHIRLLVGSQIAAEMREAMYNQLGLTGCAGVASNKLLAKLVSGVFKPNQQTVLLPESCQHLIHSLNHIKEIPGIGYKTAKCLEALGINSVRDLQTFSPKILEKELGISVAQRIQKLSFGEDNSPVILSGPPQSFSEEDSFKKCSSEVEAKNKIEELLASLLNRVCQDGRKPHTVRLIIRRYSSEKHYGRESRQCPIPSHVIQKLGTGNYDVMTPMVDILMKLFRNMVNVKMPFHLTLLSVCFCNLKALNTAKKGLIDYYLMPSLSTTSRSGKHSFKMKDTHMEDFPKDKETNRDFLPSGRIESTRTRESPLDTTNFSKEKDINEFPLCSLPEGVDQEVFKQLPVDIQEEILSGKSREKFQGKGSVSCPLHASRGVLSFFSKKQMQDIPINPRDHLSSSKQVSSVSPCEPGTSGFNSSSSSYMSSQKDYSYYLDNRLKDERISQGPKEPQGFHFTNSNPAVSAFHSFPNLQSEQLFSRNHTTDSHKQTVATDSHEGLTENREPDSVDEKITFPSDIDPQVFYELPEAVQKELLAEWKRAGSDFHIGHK
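Pol iota at 10 nM preincubated 15 min with compounds at room temperature; reaction started with fluorescent substrate, 50 nM final. Fluorescence read kinetically at 0 and 10 min; buffer-only wells as negative control.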
POLK inh: qHTS for Inhibitors of Polymerase Kappa; purified Pol kappa, fluorescent DNA synthesis assay, 10 min; Potency, µM (highest dose often 107 µM), without a hit: top-dose activity, negative = inhibition, usual class: inhibitors; AID 588579, 2011; 400,000 compounds, 0.53% hits; note: potency is the fitted concentration of half-maximal effect; % is set by controls: 0 for no effect and ±100 for the full control effect
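Inhibition of 10 nM Pol kappa is measured by a fluorescent read-out at 0 and 10 min following addition of 50 nM substrate (final), with a 15-min room-temperature compound preincubation.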
WRN helicase inh-1: qHTS for Inhibitors of WRN Helicase; Bifunctional 3'-5' exonuclease/ATP-dependent helicase WRN (Homo sapiens), Q14191; WRN helicase unwinding, fluorescent forked duplex, kinetic; Potency, µM (highest dose often 114 µM), for the others: top-dose activity change, negative = inhibition, hits mostly inhibitors; 360,000 compounds, 0.46% hits; AID 651768, 2012; note: potency is the fitted concentration of half-maximal effect; % is set by controls: 0 for no effect and ±100 for the full control effect; nearly all actives have a fitted effect of over 55% in size
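Enzyme (20 nM final) and test compound sit together 15 min at room temperature before substrate addition. Substrate is a single-forked duplex oligonucleotide (100 nM) labelled with fluorophore and quencher, with 2 mM ATP; helicase unwinding raises red fluorescence, read kinetically.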
POLH inh: qHTS for Inhibitors of Polymerase Eta | DNA polymerase eta (Homo sapiens), Q9Y253 | recombinant Pol eta, fluorescent DNA replication assay | Potency, µM (highest dose often 114 µM), for the others: top-dose activity change, negative = inhibition, usual class: inhibitors | 390,000 compounds, 1.2% hits | AID 588591, 2011; note: potency is the fitted concentration of half-maximal effect; % is set by controls: 0 for no effect and ±100 for the full control effect
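Pol eta (10 nM) was preincubated with compounds for 15 min at room temperature, after which fluorescent replication substrate (50 nM final) was added to start the reaction. Fluorescence was read kinetically at 0 and 10 min.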
POLB inh: qHTS Assay for Inhibitors of DNA Polymerase Beta. P06746. Pol beta primer extension/strand displacement, fluorescence kinetic. Potency, µM (series often up to 114 µM), for inactives: at the top dose activity change, negative = inhibition, hits mostly inhibitors. 340,000 compounds, 1.3% hits. AID 485314, 2010; note: potency is the fitted concentration of half-maximal effect; % is set by controls: 0 for no effect and ±100 for the full control effect
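Kinetic readout of DNA synthesis with strand displacement by Pol beta. Compound and 10 nM enzyme sit 15 min at room temperature; 50 nM substrate starts the reaction, read immediately and at 10 min.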
WRN helicase inh-2: qHTS for Inhibitors of WRN Helicase: Confirmatory Assay for Cherry-picked Compounds. AID 720497, 2013. Potency, µM (highest dose often 57.1 µM), inactives show at the top dose activity, negative = inhibition, hits mostly inhibitors. shares compounds with WRN helicase inh-1. WRN helicase DNA unwinding, fluorescence kinetic. 610 compounds, 63% hits; note: potency is the fitted concentration of half-maximal effect; nearly all actives have a fitted effect of over 65% in size
TO DNA binding: qHTS for Inhibitors of WRN Helicase: Thiazole Orange DNA Binding Counterscreen | shares compounds with WRN helicase inh-1 | thiazole orange DNA binding displacement, fluorescence | Potency, µM (titrated, usually from 57.1 µM), for the others: at the highest dose activity change, negative = inhibition, hits mostly inhibitors | 610 compounds, 10% hits;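 note: drop in dye fluorescence marks compound binding to DNA; potency is the fitted concentration of half-maximal effect; % is set by controls: 0 for no effect and ±100 for the full control effect; nearly all actives have a fitted effect of over 60% in size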
BLM counter: qHTS for Inhibitors of WRN Helicase: BLM Helicase Counterscreen for WRN Inhibitors; 610 compounds, 60% hits; shares compounds with WRN helicase inh-1; Potency, µM (doses to about 57.1 µM), without a hit: top-dose activity change, negative = inhibition, hits mostly inhibitors; Recombinant BLM helicase DNA unwinding, red fluorescence; note: potency is the fitted concentration of half-maximal effect; nearly all actives have a fitted effect of over 60% in size
ADP-Glo counter: qHTS for Inhibitors of PI5P4K: ADP-Glo counter assay; shares compounds with PI5P4Ka inh; ADP-Glo detection counter-screen, luciferase luminescence, no enzyme; Potency, µM (titrated, usually from 76.9 µM), without a hit: at the top dose activity change, negative = inhibition, most hits filed as inhibitors; 1,100 tested, under 10 active; AID 743285, 2014
An asterisk follows results filed as active; ? = inconclusive; nt = no result shown; [ ] = remark or other dose. Unless noted, calls come from the whole dose curve; as a rule, active = well fitted curve in the direction sought with a large enough effect; inconclusive = small, poorly fitted or top-dose-only effect, or another doubt; inactive = no such curve, though single readings can be large; an effect the other way counts as inactive or inconclusive.

SMILES	PI5P4Ka inh	Pol iota inh	POLK inh	WRN helicase inh-1	POLH inh	POLB inh	WRN helicase inh-2	TO DNA binding	BLM counter	ADP-Glo counter
CCOC(=O)Nc1ccc(NCc2ccc(F)cc2)nc1N	-50.2*	3.98µM*	-9.3%[60.1 µM]	-0.9%[11.6 µM]	28.2µM*	0.8%[57.1 µM]	nt	nt	nt	-4.9%
COc1cc(C=C2C(=O)NC(=O)NC2=O)ccc1OS(=O)(=O)c1ccccc1[N+](=O)[O-]	-67.2*	?	-14.4%	28.2µM*	-19.0%	19.9%	-20.2%	-10.0%	-3.6%	nt
O=C1c2ccccc2C(=O)C1C(=O)C(c1ccccc1)c1ccccc1	nt	nt	-3.7%[19.4 µM]	nt	nt	nt	nt	nt	nt	nt
COC(=O)C1=C(c2ccc(F)cc2F)C[C@@H]2CC[C@H]1N2C(=O)NC1Cc2ccccc2C1	-84.4*	2.4%	-13.5%	-4.0%	-8.9%	nt	nt	nt	nt	-1.7%
O=C(O)CCn1cc(C=C2C(=O)NC(=O)NC2=O)c(-c2ccc(Br)cc2)n1	?	?	-16.2%	?	11.3%	21.6%	nt	nt	nt	nt
c1ccc(N2CCN(c3ccccc3)CC2)cc1	nt	3.2%	-4.2%	nt	nt	nt	nt	nt	nt	nt
CN(C)c1ccc(/C=C/c2cc[n+](C)c3ccccc23)cc1	-25.8	79.4µM*	?	35.5µM*	?	?	17.1µM*	15.2µM*	21.5µM*	nt
C=CCN1C(=O)NC(=O)/C(=C/c2cccn2C)C1=O	?	?	-9.3%	-17.9%	0.2%	2.4%	nt	nt	nt	nt
COc1ccccc1CN1CC[C@@]2(CCCN(C(=O)Oc3ccccc3)C2)C1	nt	nt	-5.0%[60.1 µM]	nt	nt	nt	nt	nt	nt	nt
CCOc1cc(C=C2C(=O)NC(=O)NC2=O)ccc1OCC(=O)N1CCOCC1	?	12.2%	-3.1%	?	-10.2%	17.0%	-4.2%	-2.9%	-11.1%	nt
O=C1CC=C2C3CC4N(CCC45c4cc(O)c(O)cc4N1C25)CC3=CCBr (stereo not drawn)	-69.6*	39.8µM*	?	28.2µM*	?	nt	19.2µM*	-3.7%	5.41µM*	nt
CC(C)CCNC(=O)CNC(=O)[C@@H](C)NC(=O)[C@@H](N)Cc1ccc(O)cc1	nt	nt	7.1%[60.1 µM]	nt	nt	nt	nt	nt	nt	nt

Assay outcomes as filed in PubChem.
